Pemphigus Ab inh – blocks pemphigus antibody binding to human desmoglein-3; DSG3-coupled beads, scFv-anti-DSG3-GFP binding, flow cytometry; stronger effect = lower value; binding (percent of control), % at 10 µM; 310,000 compounds, 0.48% hits; AID 588358;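 active = binding more than 3 SD below its plate's average and above zero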
MPTP inh – permeability transition pore inhibition; 360,000 compounds, 1.4% hits; isolated mouse mitochondria, Ca2+ swelling absorbance, 30 min; AID 602449; inhibition, % at 10 µM;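 active = inhibition of 50% or more, scaled per plate between neutral and stimulator controls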
ADAM17 inh – inhibits human ADAM17 | P78536 | recombinant ADAM17, EDANS/DABCYL FRET peptide cleavage | inhibition, % at 6.95 µM | 370,000 compounds, 0.83% hits | AID 720648;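 active = inhibition above the mean of compounds lying between control limits plus 3 SD, set per campaign, cut at about 8.5% in these data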
KLK7 zymogen act – activators of human kallikrein-7 zymogen. P49862. purified proKLK7, EDANS-DABCYL substrate fluorescence; 100% is mature enzyme control, 0% vehicle. activation, % at 7 µM. 370,000 compounds, 0.9% hits;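 active = activation above the mean of all tested compounds plus 3 SD, computed per campaign excluding outliers beyond control limits, cut at about 13% in these data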
ADAM10 inh – inhibits human ADAM10; recombinant ADAM10, EDANS/DABCYL FRET peptide cleavage, 3 h; inhibition, % at 7 µM; 370,000 compounds, 0.62% hits;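 active = inhibition above a per-campaign cutoff equal to the mean of compounds falling between control-based bounds plus 3 SD, cut at about 20% in these data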
Target sequence (O14672 214-748 limits assumed): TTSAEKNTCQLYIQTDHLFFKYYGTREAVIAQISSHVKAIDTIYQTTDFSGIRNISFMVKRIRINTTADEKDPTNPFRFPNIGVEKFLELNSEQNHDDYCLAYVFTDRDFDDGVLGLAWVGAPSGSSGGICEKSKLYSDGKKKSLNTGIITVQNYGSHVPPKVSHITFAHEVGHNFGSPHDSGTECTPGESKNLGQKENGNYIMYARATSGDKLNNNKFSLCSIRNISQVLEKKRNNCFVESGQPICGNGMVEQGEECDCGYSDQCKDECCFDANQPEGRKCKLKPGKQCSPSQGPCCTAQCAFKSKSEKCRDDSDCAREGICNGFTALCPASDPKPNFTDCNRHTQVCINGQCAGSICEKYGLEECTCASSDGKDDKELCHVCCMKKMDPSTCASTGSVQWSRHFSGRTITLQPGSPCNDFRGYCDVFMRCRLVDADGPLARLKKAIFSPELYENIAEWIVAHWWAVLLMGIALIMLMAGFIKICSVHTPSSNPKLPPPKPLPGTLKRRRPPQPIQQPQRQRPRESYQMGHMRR
rCAG RNA binder – binds r(CAG) RNA repeats | r(CAG) RNA repeat, TO-PRO-1 dye displacement fluorescence | inhibition, % at 3 µM | 370,000 compounds, 1.3% hits;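 active = inhibition above the plate cutoff, the mean of all test compounds on that plate plus 3 SD, cut at about 35% in these data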;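 note: higher means more dye released from RNA so lower well fluorescence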
Each line names hits and unclear results; the compound was inactive in the other large screens. This is a sample that favours compounds with a hit; in the whole collection about 4.7% have one here.

NC(=O)[C@@H]1CCCCNc2c(I)cc([N+](=O)[O-])cc2C(=O)N[C@@H](CCC(=O)O)C(=O)N[C@@H](CO)C(=O)N1	rCAG RNA binder 46
Clc1cc(Cl)c(OCCCCn2cncn2)c(Cl)c1	none
Nc1ccn([C@@H]2O[C@H](CNCc3ccc(N4CCNCC4)cc3)[C@@H](O)[C@H]2O)c(=O)n1	none (no result: Pemphigus Ab inh)
C/C(=N\NC(=O)c1cc2ccccc2cc1O)c1ccccn1	rCAG RNA binder 47
Cc1cc(Oc2ccccc2F)nc(NCc2ccccc2)n1	Pemphigus Ab inh -3.2
CC(=O)C1=C(C)N(Cc2ccc(F)cc2)C(=S)NC1c1cccc(Br)c1 (stereo not drawn)	none (no result: Pemphigus Ab inh, MPTP inh)
CCOc1ccc(/C(CCC(=O)O)=N/NC(=S)NCCc2ccccc2)cc1	rCAG RNA binder 36
COc1cc(C2Nc3cccc4cccc(c34)N2)ccc1OC(C)=O	none (no result: ADAM17 inh, KLK7 zymogen act, ADAM10 inh, rCAG RNA binder)
S=C(SCc1c(Cl)cccc1Cl)N1CCSCC1	none (no result: Pemphigus Ab inh, MPTP inh)
CCCC1CCC2(CCCN2CCOC(=S)Nc2cccc(Cl)c2)CC1 (stereo not drawn)	none (no result: Pemphigus Ab inh, MPTP inh, KLK7 zymogen act, rCAG RNA binder)
CCCCNC(=O)C[C@@H]1C[C@@]2(C(=O)OC)CCCCC=C2N(Cc2cccc3ccccc23)C1=O	none (no result: Pemphigus Ab inh)
COC(=O)[C@]12C[C@H](CC(=O)NCc3cccs3)C(=O)N(Cc3ccccc3)C1=C[C@H](C(C)(C)C)O[C@@H]2C	none (no result: Pemphigus Ab inh, MPTP inh)
C[C@@H]1CN([C@@H](C)CO)C(=O)Cc2cc(NC(=O)Nc3ccc(F)cc3)ccc2O[C@@H]1CN(C)Cc1ccc(Cl)c(Cl)c1	ADAM17 inh 13, ADAM10 inh 34
Cc1ccccc1NC(=O)Cc1nnc(SCC(=O)NC2CCCC2)n1C	Pemphigus Ab inh 88
Cc1cc2c(SCC(=O)Nc3cccc(O)c3)ncnc2s1	rCAG RNA binder 54
Cn1nc(-c2ccc(Cl)cc2)c2cc(C(=O)N3CCN(c4ccccc4)CC3)sc21	none
COC(CNC(=S)Nc1ccc([N+](=O)[O-])cc1)OC	none
Cc1cc(=O)[nH]c(SCC(=O)NC2CCCCC2)n1	none (no result: Pemphigus Ab inh)
CC(CN1c2ccccc2Sc2ccccc21)N(C)C (stereo not drawn)	none
NS(=O)(=O)c1ccc(-c2ccc(/C=N/NC(=O)c3ccc([N+](=O)[O-])cc3)o2)cc1	Pemphigus Ab inh 75
COc1ccc(-n2c(N)c(C(=O)NCC3CCCO3)c3nc4ccccc4nc32)c(OC)c1 (stereo not drawn)	Pemphigus Ab inh 73
Cc1ccc(C(=O)N(CC(=O)NC2CCCC2)Cc2cccs2)s1	Pemphigus Ab inh 76
COC(=O)c1ccccc1NC(=O)CSc1nc(N)cc(=O)[nH]1	Pemphigus Ab inh 56
O=C(Cn1cnc2c(cnn2-c2ccc(F)cc2)c1=O)N1CCN(c2ccccc2)CC1	none
Cc1ccc(SCCCCN2CCOCC2)cc1	Pemphigus Ab inh 50
C=CCN=c1scc(-c2ccc(F)cc2)n1/N=C/c1ccccn1	none
CCc1nnc(NC(=O)CSc2nncc(=O)n2N)s1	Pemphigus Ab inh 85
O=C1C(=Cc2ccc(Br)o2)C(=O)c2ccccc21	Pemphigus Ab inh 94.2 (no result: ADAM17 inh, KLK7 zymogen act, ADAM10 inh, rCAG RNA binder)
O=C(Nc1ccc(N2CCCC2)cc1)c1cc(Cl)ccc1Cl	Pemphigus Ab inh 70.9
Cn1c(=O)c2ccccc2n(C)c1=O	none (no result: Pemphigus Ab inh, MPTP inh)
COc1cccc(CNC(=O)[C@H]2CCCN2C(=O)C2CCCN2C(=O)c2ccc(OC)c(F)c2)c1 (stereo partly drawn)	none (no result: Pemphigus Ab inh, MPTP inh)
O=C(Nc1sc2c(c1C(=O)O)CCCCC2)c1ccccc1	none
O=C(O)c1ccc(-c2ccc(/C=N/Nc3ccc([N+](=O)[O-])cc3)o2)cc1	Pemphigus Ab inh 6.2
COC(=O)C1=C(C)N(Cc2ccccc2C(F)(F)F)C(=NCc2ccc(C(F)(F)F)cc2)NC1CCc1ccccc1 (stereo not drawn)	none (no result: Pemphigus Ab inh, MPTP inh)
CCCCCCOc1ccc(N2C(=O)CC(S/C(N)=N/N=C(\C)c3cccs3)C2=O)cc1 (stereo not drawn)	none
CN1CCN(C(=O)/C=C/c2ccc(C#N)cc2)CC1	none
O=C(NCCN1C(=O)S/C(=C\c2ccc(Cl)c(Cl)c2)C1=O)c1cnccn1	Pemphigus Ab inh 88
CCOC(=O)c1cnc(SCC(=O)Nc2ccc(NC(C)=O)c(OC)c2)nc1N	none
O=C(O)Cn1nnnc1SCC(=O)Nc1ccccc1F	none (no result: Pemphigus Ab inh)
O=S(=O)(Nc1cccc(-c2cn3cccnc3n2)c1)c1ccc(-c2ccccc2)cc1	none
CCCCNc1cccc2c1S(=O)(=O)N[C@@H](CC(C)C)CO2	none (no result: Pemphigus Ab inh, MPTP inh)
O=C(NCc1ccccc1)C(c1cccc2ccccc12)n1c(=O)c(-c2ccco2)nc2ccccc21 (stereo not drawn)	rCAG RNA binder 38 (no result: Pemphigus Ab inh)
COC(=O)C1=C(C)N(Cc2ccccc2C(F)(F)F)C(=NCc2ccc(C(F)(F)F)cc2)NC1c1cccc(F)c1 (stereo not drawn)	none (no result: Pemphigus Ab inh, MPTP inh)
Nc1cc(=O)[nH]c(SCC(=O)Nc2ccc(Br)cc2)n1	none
CO/N=C(/COc1ccc(F)cc1)c1ccc(OC)cc1	Pemphigus Ab inh 72
Nc1ccn([C@@H]2O[C@H](C(=O)N[C@H](Cc3ccccc3)C(=O)N3CCSC3)[C@@H](O)[C@H]2O)c(=O)n1	none (no result: Pemphigus Ab inh, MPTP inh)
COc1ccc(N2CCN(CCNS(=O)(=O)c3ccc(F)cc3)CC2)cc1	none (no result: Pemphigus Ab inh, MPTP inh)
COC(=O)C(C)Sc1nc(NCc2ccccc2)nc(N(C)C)n1 (stereo not drawn)	Pemphigus Ab inh 84
CN(C)S(=O)(=O)c1cccc(NC(=S)N/N=C/c2ccc(O)c(O)c2O)c1	rCAG RNA binder 58.6
O=C(Cn1cnc2c(cnn2-c2ccccc2)c1=O)N1CCN(c2ccc(F)cc2)CC1	Pemphigus Ab inh 86
Cc1noc(NS(=O)(=O)c2ccc(NC(=O)/C=C/c3ccc(C(C)C)cc3)cc2)c1C	rCAG RNA binder 85 (no result: Pemphigus Ab inh)
Cc1[nH]c2ccccc2c1CC(=O)Nc1ccc(Nc2cccnc2)c(-c2cc(C(F)(F)F)cc(C(F)(F)F)c2)c1	none (no result: Pemphigus Ab inh, MPTP inh)
O=C(NCCO)c1ccc2nc(-c3ccco3)c(-c3ccco3)nc2c1	rCAG RNA binder 54
O=S1(=O)CC2c3ccccc3CCN2CN1Cc1ccccc1 (stereo not drawn)	none (no result: Pemphigus Ab inh, MPTP inh)
CC1CC(C)CN(c2ncc3c(n2)CC(c2ccccc2)CC3=O)C1 (stereo not drawn)	Pemphigus Ab inh 72
Oc1ccc(Cl)cc1-c1cc(-c2ccccc2)n[nH]1	ADAM10 inh 23
CCOC(=O)c1nn(-c2ccc3c(c2)OCO3)cc1O	KLK7 zymogen act 32
COc1cc(C(=O)Nc2nnc(C)s2)c([N+](=O)[O-])cc1OC	Pemphigus Ab inh 85

Source: PubChem
